Assay results published in PubChem BioAssay AID1159580 (chemical genetic matrix, 2015).
The campaign covered roughly 5,500 compounds. About 2,000 (36%) were called active. Inconclusive results (about 18%) are left out. No stated cut-off is given here; in the data, active means normalized growth mostly below about 0.91 (no sharp cut-off); inconclusive means no clear call, values can overlap the other calls; inactive means mostly above about 0.92. Some of the results follow.

Test: chemical genetic growth profiling, strain panel (AID 1159580);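 further: tested at 20 µM; growth read once vehicle control cultures reached saturation at 30 °C; 1 = growth at the plate median or of vehicle wells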
Settings: growth OD

Measured: normalized growth

CCN(CC)C(=O)N1CCN(C)CC1
inactive: S. cerevisiae deletion strains, locus YJR075W, strain HOC1, stronger effect = lower value 1.03 | S. cerevisiae deletion strains, locus YKL009W, strain mrt4, stronger effect = lower value 0.989 | S. cerevisiae deletion strains, locus YKL068W, stronger effect = lower value 1 | S. cerevisiae deletion strains, locus YKL085W, strain MDH1 (second series), stronger effect = lower value 1.04 | S. cerevisiae deletion strains, locus YKL085W, strain MDH1, stronger effect = lower value 1.04 | S. cerevisiae deletion strains, locus YKL160W, strain elf1, stronger effect = lower value 0.975 | S. cerevisiae deletion strains, locus YKR001C, strain vps1, stronger effect = lower value 1.01 | S. cerevisiae deletion strains, locus YKR026C, strain gcn3, stronger effect = lower value 0.965 | S. cerevisiae deletion strains, locus YKR091W, strain srl3, stronger effect = lower value 0.949 | S. cerevisiae deletion strains, locus YLL001W, strain dnm1, stronger effect = lower value 0.997 | S. cerevisiae deletion strains, locus YLL026W, stronger effect = lower value 0.974 | S. cerevisiae deletion strains, locus YLL041C, strain sdh2, stronger effect = lower value 0.994 | S. cerevisiae deletion strains, locus YLR027C, strain aat2, stronger effect = lower value 0.964 | S. cerevisiae deletion strains, locus YLR039C, strain RIC1, stronger effect = lower value 0.975 | S. cerevisiae deletion strains, locus YLR058C, strain SHM2, stronger effect = lower value 1.02 | S. cerevisiae deletion strains, locus YLR102C, strain apc9, stronger effect = lower value 0.993 | S. cerevisiae deletion strains, locus YLR113W, strain HOG1, stronger effect = lower value 1 | S. cerevisiae deletion strains, locus YLR221C, strain rsa3, stronger effect = lower value 0.963 | S. cerevisiae deletion strains, locus YLR258W, strain gsy2, stronger effect = lower value 0.981 | S. cerevisiae deletion strains, locus YLR262C, strain YPT6 (second series), stronger effect = lower value 0.967 | S. cerevisiae deletion strains, locus YLR262C, strain YPT6, stronger effect = lower value 0.976 | S. cerevisiae deletion strains, locus YLR268W, strain sec22, stronger effect = lower value 1.01 | S. cerevisiae deletion strains, locus YLR320W, strain mms22, stronger effect = lower value 0.974 | S. cerevisiae deletion strains, locus YLR330W, strain CHS5, stronger effect = lower value 1.01 | S. cerevisiae deletion strains, locus YLR342W, strain FKS1 (second series), stronger effect = lower value 1.03 | S. cerevisiae deletion strains, locus YLR342W, strain FKS1, stronger effect = lower value 0.98 | S. cerevisiae deletion strains, locus YLR357W, strain rsc2, stronger effect = lower value 0.937 | S. cerevisiae deletion strains, locus YLR370C, strain arc18, stronger effect = lower value 0.97 | S. cerevisiae deletion strains, locus YLR371W, strain rom2, stronger effect = lower value 0.99 | S. cerevisiae deletion strains, locus YLR384C, strain iki3, stronger effect = lower value 0.989 | S. cerevisiae deletion strains, locus YLR418C, strain cdc73, stronger effect = lower value 0.947 | S. cerevisiae deletion strains, locus YML016C, strain PPZ1, stronger effect = lower value 1.01 | S. cerevisiae deletion strains, locus YML032C, strain rad52, stronger effect = lower value 0.995 | S. cerevisiae deletion strains, locus YML120C, strain ndi1, stronger effect = lower value 0.961 | S. cerevisiae deletion strains, locus YML124C, strain tub3, stronger effect = lower value 0.99 | S. cerevisiae deletion strains, locus YMR058W, strain fet3, stronger effect = lower value 0.979 | S. cerevisiae deletion strains, locus YMR078C, strain ctf18, stronger effect = lower value 0.993 | S. cerevisiae deletion strains, locus YMR125W, strain sto1, stronger effect = lower value 0.973 | S. cerevisiae deletion strains, locus YMR129W, stronger effect = lower value 0.964 | S. cerevisiae deletion strains, locus YMR205C, strain PFK2, stronger effect = lower value 0.97 | S. cerevisiae deletion strains, locus YMR223W, strain ubp8, stronger effect = lower value 0.993 | S. cerevisiae deletion strains, locus YMR231W, strain pep5, stronger effect = lower value 0.981 | S. cerevisiae deletion strains, locus YMR263W, strain SAP30, stronger effect = lower value 1.02 | S. cerevisiae deletion strains, locus YMR307W, strain GAS1, stronger effect = lower value 0.999 | S. cerevisiae deletion strains, locus YNL067W, strain RPL9B, stronger effect = lower value 1 | S. cerevisiae deletion strains, locus YNL071W, strain lat1, stronger effect = lower value 0.964 | S. cerevisiae deletion strains, locus YNL128W, strain TEP1, stronger effect = lower value 1.02 | S. cerevisiae deletion strains, locus YNL153C, strain GIM3, stronger effect = lower value 1.01 | S. cerevisiae deletion strains, locus YNL183C, strain NPR1, stronger effect = lower value 0.986 | S. cerevisiae deletion strains, locus YNL209W, strain ssb2, stronger effect = lower value 0.969 | S. cerevisiae deletion strains, locus YNL233W, strain BNI4, stronger effect = lower value 1.01 | S. cerevisiae deletion strains, locus YNL248C, strain rpa49, stronger effect = lower value 0.888 | S. cerevisiae deletion strains, locus YNL250W, strain rad50, stronger effect = lower value 1.01 | S. cerevisiae deletion strains, locus YNL271C, strain bni1, stronger effect = lower value 1 | S. cerevisiae deletion strains, locus YNL298W, strain CLA4, stronger effect = lower value 1.03 | S. cerevisiae deletion strains, locus YNL307C, strain MCK1, stronger effect = lower value 1 | S. cerevisiae deletion strains, locus YNL322C, strain KRE1 (second series), stronger effect = lower value 0.979 | S. cerevisiae deletion strains, locus YNR049C, strain mso1, stronger effect = lower value 0.942 | S. cerevisiae deletion strains, locus YNR052C, strain pop2, stronger effect = lower value 1 | S. cerevisiae deletion strains, locus YOL006C, strain TOP1, stronger effect = lower value 1.03 | S. cerevisiae deletion strains, locus YOL012C, strain htz1 0.747 | S. cerevisiae deletion strains, locus YOL147C, strain pex11, stronger effect = lower value 0.986 | S. cerevisiae deletion strains, locus YOR001W, strain rrp6, stronger effect = lower value 0.976 | S. cerevisiae deletion strains, locus YOR061W, strain CKA2, stronger effect = lower value 1.02 | S. cerevisiae deletion strains, locus YOR069W, strain VPS5, stronger effect = lower value 1.01 | S. cerevisiae deletion strains, locus YOR070C, strain gyp1, stronger effect = lower value 0.994 | S. cerevisiae deletion strains, locus YOR080W, strain dia2, stronger effect = lower value 0.985 | S. cerevisiae deletion strains, locus YOR083W, strain WHI5, stronger effect = lower value 0.995 | S. cerevisiae deletion strains, locus YOR106W, strain vam3, stronger effect = lower value 0.976 | S. cerevisiae deletion strains, locus YOR136W, strain idh2, stronger effect = lower value 0.991 | S. cerevisiae deletion strains, locus YOR144C, strain elg1, stronger effect = lower value 1 | S. cerevisiae deletion strains, locus YOR184W, strain ser1, stronger effect = lower value 1.02 | S. cerevisiae deletion strains, locus YOR231W, strain MKK1, stronger effect = lower value 1.02 | S. cerevisiae deletion strains, locus YOR265W, strain rbl2, stronger effect = lower value 0.989 | S. cerevisiae deletion strains, locus YOR270C, strain vph1, stronger effect = lower value 0.965 | S. cerevisiae deletion strains, locus YOR290C, strain snf2, stronger effect = lower value 0.966 | S. cerevisiae deletion strains, locus YOR316C, strain cot1, stronger effect = lower value 1 | S. cerevisiae deletion strains, locus YPL051W, strain arl3, stronger effect = lower value 1 | S. cerevisiae deletion strains, locus YPL078C, strain atp4, stronger effect = lower value 0.973 | S. cerevisiae deletion strains, locus YPL106C, strain sse1, stronger effect = lower value 0.898 | S. cerevisiae deletion strains, locus YPL240C, strain hsp82, stronger effect = lower value 0.974 | S. cerevisiae deletion strains, locus YPL241C, strain CIN2, stronger effect = lower value 1 | S. cerevisiae deletion strains, locus YPL256C, strain CLN2, stronger effect = lower value 1.04 | S. cerevisiae deletion strains, locus YPR119W, strain clb2, stronger effect = lower value 0.998 | S. cerevisiae deletion strains, locus YPR141C, strain kar3, stronger effect = lower value 0.981 | S. cerevisiae deletion strains, locus YPR163C, strain tif3, stronger effect = lower value 1 | S. cerevisiae deletion strains, locus YPR167C, strain met16, stronger effect = lower value 0.996 | S. cerevisiae deletion strains, strain wtn01, stronger effect = lower value 1.01 | S. cerevisiae strains, strain wild type, stronger effect = lower value 1.01
